# Screening data (PubChem)
# This is a sample that favours compounds with a hit; in the whole collection about 13% have one here.
# USP17 inh: inhibitors of human USP17 deubiquitinase; inhibition, % at 50 µM; AID 1645855; purified USP17, Ub-rhodamine cleavage fluorescence, 3 h; 6.5% of 47,000 active
# Target sequence (A8MUK1 whole entry, looked up): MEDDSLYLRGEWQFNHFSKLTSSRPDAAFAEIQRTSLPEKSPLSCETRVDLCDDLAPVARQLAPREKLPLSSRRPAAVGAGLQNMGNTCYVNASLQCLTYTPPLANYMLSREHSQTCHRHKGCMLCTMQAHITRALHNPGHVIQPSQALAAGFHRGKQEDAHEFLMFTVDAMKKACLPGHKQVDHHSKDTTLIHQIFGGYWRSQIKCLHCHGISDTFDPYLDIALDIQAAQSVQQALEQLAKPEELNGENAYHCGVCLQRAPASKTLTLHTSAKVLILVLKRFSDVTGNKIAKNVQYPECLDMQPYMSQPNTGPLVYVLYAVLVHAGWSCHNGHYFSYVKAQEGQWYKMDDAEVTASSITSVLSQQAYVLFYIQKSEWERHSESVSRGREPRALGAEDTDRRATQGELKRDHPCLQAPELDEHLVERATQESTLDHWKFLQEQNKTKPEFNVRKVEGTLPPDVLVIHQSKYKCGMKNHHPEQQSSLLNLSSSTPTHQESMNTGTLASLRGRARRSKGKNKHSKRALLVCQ
# USP8 block: blocks human USP8 ubiquitin-rhodamine cleavage. P40818. purified USP8, Ub-rhodamine cleavage fluorescence, 30 min. inhibition, % at 20 µM. 4.2% of 47,000 active. AID 1645853
# USP7 block: blocks human USP7 ubiquitin-rhodamine cleavage | AID 1645854 | Q93009 | 0.3% of 47,000 active | purified USP7, Ub-rhodamine cleavage fluorescence | inhibition, % at 20 µM
# USP10 inh: human USP10 deubiquitinase inhibition; Q14694; purified USP10, Ub-rhodamine fluorescence, 60 min; inhibition, % at 20 µM; 1.1% of 47,000 active
# UCHL1 block: human UCHL1 deubiquitinase inhibition; P09936; AID 1645859; inhibition, % at 20 µM; 0.2% of 47,000 active; purified UCHL1, Ub-rhodamine cleavage fluorescence
# USP30 block: inhibitors of human USP30 deubiquitinase; Q70CQ3; purified USP30, Ub-rhodamine cleavage fluorescence; inhibition, % at 25 µM; 5.3% of 47,000 active; AID 1645860
# * marks the source's active call; other numbers are inactive results; i = inactive; nt = no result given. Cut-off read from the data, not from the text of the source: active = inhibition above about 30%; inactive = the rest.
SMILES,USP17 inh,USP8 block,USP7 block,USP10 inh,UCHL1 block,USP30 block
CN1CC[C@@H]2[C@H](C1)CN2S(=O)(=O)c1cccc(C#N)c1,5,7,4,1,2,2
CCNC(=O)c1ccc(N2CCNCC2)c(NS(=O)(=O)c2cc(C)c(C)cc2C)c1,5,46*,-5,-3,0,10
COc1c(O)cc(CC(=O)O)c(C(C)=O)c1O,81*,21,-29,14,50*,34*
c1ccc2c(-c3nc(C4CC4)no3)nnc(NC3CCCCC3)c2c1,1,12,4,6,4,33*
COc1cc2c(=O)n(CCCC(=O)NCC3CCCO3)c(=O)n(CC(=O)c3ccc(Cl)cc3)c2cc1OC (configuration not stated),-91,-14,-3,-4,-3,i
Cc1[nH]c2ccccc2c1CCNC(=O)c1cc2cc(Cl)ccc2oc1=O,23,56*,0,-3,5,2
COc1ccc(C(C)=O)c2cc(C#N)oc12,30*,7,-3,2,-38,2
CCn1ccc2c(cc(C(=O)Nc3cccc(C)c3C)n2C)c1=O,-16,-8,1,0,-1,-6
Cc1cccc(S(=O)(=O)N2CC(C(=O)NC3CCCCC3)C3(CCOCC3)C2)c1 (configuration not stated),12,8,2,0,2,22
CNC(=O)c1cc2nc(N(C)C)n(-c3ccc(OC)cc3)c2s1,46*,78*,1,0,2,8
O=C(C(c1ccccc1)c1ccccc1)N1CCCC(c2nnc3ccccn23)C1 (configuration not stated),0,0,-8,0,-1,-8
O=c1[nH][nH]c(=O)c2n[nH]nc12,14,92*,-134,-4,-1,-35
COc1ccc(Cn2c(=O)[nH]c3cc(C(=O)NCCCN4CCN(c5cccc(Cl)c5)CC4)ccc3c2=O)cc1,51*,83*,12,60*,6,46*
CCn1c(CCNC(=O)c2ccccc2)nc2ccccc21,4,-4,0,-2,0,nt
COC(=O)c1cc2c(ccn2C)n1CC(=O)N1CCN(Cc2ccccc2)CC1,-44,32*,-33,-5,-20,-265
O=C1Nc2ccc(S(=O)(=O)NC3CCCCC3)c3cccc1c23,-5,-96,-18,-2,-6,6
O=C(CCCn1nc(-c2ccccc2)c2cc(Cl)ccc21)NCc1ccc2c(c1)OCO2,7,0,-4,1,7,26
COc1cc(OC)cc(N2C(=O)N(CC(=O)c3ccc(Br)cc3)c3ccccc3S2(=O)=O)c1,30*,33*,46*,81*,14,23
O=C(c1nc(-c2ccccc2)nc2c1OCCO2)N1CCSCC1,3,-15,-4,-3,-1,-13
Cc1ccc(CNC(=O)c2c(O)c3cccc4c3n(c2=O)CC4)cc1,-11,59*,-1,0,-1,-14
O=C(Cc1ccccc1)N1CCN(c2nc3ccc(Cl)cc3s2)CC1,17,16,-80,8,7,33*
COc1ccc(C)cc1NC(=O)Cc1csc(NC(=O)c2ccc(=O)[nH]c2)n1,71*,82*,-44,-3,-29,-75
O=C(CC(NCc1ccco1)C(=O)O)Nc1cccc(Cl)c1Cl (configuration not stated),8,7,5,0,2,32*
Cc1cc(C)cc(NC(=O)CN2C(=O)CC(c3ccccc3)Sc3ccccc32)c1 (configuration not stated),27,19,10,13,6,57*
COc1ccc(CNC(=O)CN(C(=O)CCC(=O)Nc2ccccn2)c2ccccc2F)cc1,-3,0,-12,0,-1,7
SMILES,USP17 inh,USP8 block,USP7 block,USP10 inh,UCHL1 block,USP30 block
COc1ccc(Nc2nc3c(S(=O)(=O)c4ccc(C)cc4)nnn3c3ccsc23)c(OC)c1,28,21,14,38*,8,67*
CC(=O)Nc1ccc(S(=O)(=O)N2CCCC(C(=O)Nc3cccc4ccccc34)C2)cc1 (configuration not stated),26,1,0,5,1,56*
CCOC(=O)c1sc2c(c1C)c(=O)n(C)c(=O)n2CC(=O)N1CCOCC1,10,7,0,3,1,4
CC1Oc2ccc(NC(=O)c3cccc(S(=O)(=O)N4CCc5ccccc5C4)c3)cc2NC1=O (configuration not stated),31*,-7,7,8,3,-14
COc1ccccc1NC(=O)c1nnn(Cc2nc(-c3ccc(C)cc3)oc2C)c1N,4,15,-5,-7,-8,-22
COc1cccc(C(=O)Nc2nc(-c3ccc4c(c3)NC(=O)C(C)O4)c(C)s2)c1 (configuration not stated),-9,-8,-6,1,2,0
O=C(NC1CCCC1)c1ccc2noc(-c3ccc(Cl)cc3)c2c1,39*,-1,0,0,-5,-36
Cc1nnc(Nc2cccc(C3CCCNC3)n2)s1 (configuration not stated),2,-39,5,2,0,23
CCN1CCN(c2ccc(S(=O)(=O)N3CCCCC3)cc2NC(=O)/C=C/c2ccccc2)CC1,2,5,3,-4,1,-21
CC1CCN(S(=O)(=O)c2nnc(NC(=O)C34CC5CC(CC(C5)C3)C4)s2)CC1,-3,-12,7,14,3,-20
O=C(CSc1nc2ccccc2[nH]1)N1CCN(S(=O)(=O)/C=C/c2ccccc2)CC1,36*,23,3,10,2,31*
Cc1nc2ccc(C(=O)N3CCCC3c3nc(C)c4c(n3)N(CC(C)C)C(=O)C4)cc2s1 (configuration not stated),42*,89*,0,-4,7,-11
Cc1ncc(C(=O)NC2CC2)c(=O)n1CC(=O)Nc1ccccc1F,-6,-5,1,-2,-1,-5
Cc1ccc(N2CCC(NS(=O)(=O)Cc3ccccc3)C2=O)cc1C (configuration not stated),9,-10,0,-1,1,-3
CC1CCN(c2ccc3nnc(CCC(=O)NCc4ccco4)n3n2)CC1,0,8,-9,1,-1,12
CNC(=O)[C@@]12CCC3(CCN(C(=O)c4cccc(OC)c4)CC3)[C@@H]1CN(C)C2,-2,-6,-3,-2,-3,0
CCCCc1nc2sc3c(SCC(=O)Nc4ccccc4Cl)ncnc3c2c2c1CCC2,-13,0,-2,-2,-4,nt
CC(=O)c1cccc(NC(=O)Cn2c(=O)nc(N3CCC(C)CC3)c3ccccc32)c1,-6,11,-11,16,-1,-3
O=S(=O)(c1ccccc1)N1CCCCC1c1nnc(-c2ccccn2)o1 (configuration not stated),3,-1,0,-2,-3,13
COc1cccc(-c2cccc([C@H]3C[C@@H](NC(C)=O)[C@@H]4CCCC[C@H]4O3)c2)c1,4,-3,1,-1,1,-10
